PLK1 PBD inh = qHTS for Inhibitors of PLK1-PDB (polo-like kinase 1 - polo-box domain): Primary Screen; Serine/threonine-protein kinase PLK1 (Homo sapiens), P53350; Plk1 PBD binding of FITC phosphopeptide, fluorescence polarization; Potency, µM, usual class: inhibitors; 2.8% of 360,000 active; AID 720504, 2013; note: series mostly up to about 57 µM; nearly all actives have a fitted effect of over 65% in size
Target sequence (P53350 whole entry, looked up, the tested form may be a part): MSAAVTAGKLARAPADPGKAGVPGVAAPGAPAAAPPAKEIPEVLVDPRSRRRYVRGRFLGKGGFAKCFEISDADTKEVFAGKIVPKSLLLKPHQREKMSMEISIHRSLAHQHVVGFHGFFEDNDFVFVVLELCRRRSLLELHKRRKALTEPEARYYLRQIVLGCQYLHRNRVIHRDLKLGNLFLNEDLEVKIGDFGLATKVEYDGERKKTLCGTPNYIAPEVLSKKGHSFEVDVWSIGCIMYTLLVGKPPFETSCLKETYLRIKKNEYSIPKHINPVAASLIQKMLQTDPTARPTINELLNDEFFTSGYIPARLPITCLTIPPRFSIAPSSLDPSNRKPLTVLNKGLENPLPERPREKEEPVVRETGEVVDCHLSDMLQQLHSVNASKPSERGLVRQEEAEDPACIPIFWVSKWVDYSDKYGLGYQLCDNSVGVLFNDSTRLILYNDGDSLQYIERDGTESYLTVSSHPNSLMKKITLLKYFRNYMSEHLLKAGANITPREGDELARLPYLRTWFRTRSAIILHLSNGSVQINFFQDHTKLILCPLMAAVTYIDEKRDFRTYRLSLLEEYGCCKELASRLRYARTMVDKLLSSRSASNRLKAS
TDP1 inh = qHTS Assay for Inhibitors of Tyrosyl-DNA Phosphodiesterase (TDP1); Tyrosyl-DNA phosphodiesterase 1 (Homo sapiens), Q9NUW8; recombinant TDP1, AlphaScreen DNA substrate cleavage; Potency, µM (top dose mostly 130 µM), usual class: inhibitors; 0.28% of 350,000 active; note: nearly all actives have a fitted effect of over 40% in size
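E. coli-derived human Tdp1, 1 nM final. Cpd preinc 15 min RT; substrate 15 nM final, 5 min RT; AS bead mix 10 ug/ml final, 10 min RT. Signal loss = tyrosine-FITC cleavage. No-enzyme wells = max signal.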
GCN5L2 inh = qHTS Assay for Inhibitors of GCN5L2 | 0.21% of 390,000 active | GCN5L2 HAT assay, ThioGlo1 CoA-SH fluorescence | Potency, µM (series often up to 58.9 µM), usual class: inhibitors
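Compounds, pin-transferred from DMSO stocks, meet 20nM GCN5L2 for 15 min before the reaction begins with H3(1-25) peptide (75uM) and acetyl-CoA (70uM). Thiol-reactive ThioGlo1 reports CoA release over 20 min at room temperature.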
DT40 TDP1 CPT = qHTS for Inhibitors of human tyrosyl-DNA phosphodiesterase 1 (TDP1): qHTS in cells in presence of CPT. AID 686979, 2013. Potency, µM (doses to about 46.2 µM), actives largely listed as inhibitors. chicken DT40 Tdp1-/-;hTDP1 cells + 20 nM CPT, ATP luminescence, 48 h. 12% of 420,000 active; note: nearly all actives have a fitted effect of over 55% in size
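Cell growth measured by CellTiter-Glo luminescence after a minimum 48 h, 37 C compound exposure with 20 nM CPT in Tdp1-knockout DT40 cells stably expressing hTDP1, seeded 400/well; qHTS titration format.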
TDP1 cell noCPT = qHTS for Inhibitors of human tyrosyl-DNA phosphodiesterase 1 (TDP1): qHTS in cells in absence of CPT; AID 686978, 2013; Potency, µM (top dose mostly 46.2 µM), hits mostly inhibitors; DT40 Tdp1-/- hTDP1 cells, no CPT, ATP luminescence, 48 h; 15% of 420,000 active; note: nearly all actives have a fitted effect of over 55% in size
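A cellular qHTS used chicken DT40 cells lacking endogenous Tdp1 but carrying stably transfected human TDP1. Compounds were applied without camptothecin, and cell growth kinetics were judged by ATP-dependent luminescence after ≥48 hr.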
VDR inhibitor = Inhibitors of the vitamin D receptor (VDR): qHTS. VDR-SRC2-3 peptide fluorescence polarization, 2 h. AID 504847, 2011. Vitamin D3 receptor (Homo sapiens), P11473. Potency, µM, hits mostly inhibitors. 0.93% of 400,000 active
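FP read-out; VDR + SRC2-3 coactivator peptide; 23 nl compound by pintool; 2 h RT incubation; reagents held at 4 deg C, protected from light.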
Numbers stand for hits; – = inactive; ? = inconclusive; · = not tested or not shown; ! = a repeat was not active; [ ] = remark or other dose. Rows were chosen to be rich in hits. Some 18% of all compounds tested hit in one or more screens of this group. Calls come from the whole dose curve; as a rule, active = well fitted curve in the direction sought with a large enough effect; inconclusive = small, poorly fitted or top-dose-only effect, or another doubt; inactive = no such curve, though single readings can be large; an effect the other way counts as inactive or inconclusive.

SMILES	PLK1 PBD inh	TDP1 inh	GCN5L2 inh	DT40 TDP1 CPT	TDP1 cell noCPT	VDR inhibitor
CC(=O)Nc1ccc(S(=O)(=O)NCC(=O)NNC(=O)c2csc(N3CCOCC3)n2)cc1	21µM	·	–	–	–	–
CC(=O)c1cc(-c2ccccc2)n(CC(=O)N2CCC(C)CC2)c1C	–	–	–	?	29µM	–
OCCNc1ncnc2c1nnn2Cc1ccccc1Cl	–	·	·	–	–	·
Cc1ccc(-n2nnnc2-c2cnn(-c3ccc(F)cc3)c2C(F)(F)F)cc1	–	–	–	13µM	?	–
CC(C)(C)OC(=O)N1CCC(c2cc(=O)n3[nH]cc(C(=O)Nc4ccc(F)c(Cl)c4)c3n2)CC1	23.8µM	–	–	–	–	–
CCc1ccccc1NC(=O)C1CCCN(S(=O)(=O)c2ccc3[nH]c(=O)ccc3c2)C1 (stereo not drawn)	·	–	–	–	–	–
O=C(N/N=C1/CCCc2ccccc21)c1cc([N+](=O)[O-])cc([N+](=O)[O-])c1	·	–	–	·	·	·
O=C(NC12CC3CC(CC(C3)C1)C2)N1CCN(S(=O)(=O)c2ccc(Cl)cc2)CC1	–	–	–	18µM	23µM	–
COc1ccc(C2=C(C=C(C#N)C#N)C(c3ccccc3C)c3ccccc3O2)cc1OC (stereo not drawn)	–	–	–	?	21µM	–
COc1cc2c3nnc(-c4ccc(F)cc4)c-3cn(Cc3ccccc3)c2cc1OC	–	–	–	3.3µM	5.2µM	–
CCN(CC)CCCNC(=O)c1cc(Cl)c(NC(=O)C2=C(C)OCCS2)cc1OC	–	·	–	–	–	–
Cc1ccccc1Cn1cnc2nc3c(cc2c1=O)CC(C)CC3 (stereo not drawn)	·	–	–	16µM	2.6µM	–
CC1CCN(c2ccc3c(c2)S(=O)(=O)c2cccc(C(=O)NC4CCCCC4)c2C3=O)CC1	–	–	–	16µM	16µM	–
CC(=O)Nc1cccc(S(=O)(=O)Nc2ccc(C)c(C)c2)c1	·	–	·	·	·	·
COCCN=C1Sc2nc3c(C)cccc3cc2CN1Cc1ccco1	?	–	–	?	?	89µM
CC(C)(C)OC(=O)NCCCCCNC(=O)c1[nH]cnc1C(=O)Nc1cc(Br)ccc1F	–	·	·	11.6µM	5.8µM	·
COc1cc(/C=N/NS(=O)(=O)c2ccc(Br)cc2)ccc1O	–	–	–	–	–	–
CCN(C(=O)c1cc2c(=O)[nH]c3ccc(C)cc3c2s1)c1ccc(F)cc1	?	–	–	?	?	–
O=C(Nc1cccnc1)c1cc(-c2cccc(Cl)c2)on1	23.8µM	–	–	?	?	79.4µM!
Oc1ccc2ccccc2c1C=Nc1ccc(Cl)cn1	16.8µM	–	–	–	–	–
CCCCSCCCNC(=O)C1CCN(Cc2nc(-c3cccc(Br)c3)oc2C)CC1	·	–	–	?	?	–
Cc1nc(OCc2ccccc2)c2ccccc2n1	–	–	–	?	?	–
CCOC(=O)c1cnc2ccc(OCC)cc2c1NCCc1ccc(OC)c(OC)c1	·	–	–	3.26µM	2.31µM	–
CC(C)Oc1ccc(CCN=C(N)N=C(N)N)cc1Cl	–	–	–	10µM	12µM	–
Cc1ccc(C(=O)C2CCN(C(=S)NCC3CCCO3)CC2)cc1 (stereo not drawn)	–	–	–	15µM	10µM	–
SMILES	PLK1 PBD inh	TDP1 inh	GCN5L2 inh	DT40 TDP1 CPT	TDP1 cell noCPT	VDR inhibitor
Clc1ccccc1CSc1nc2ccncc2[nH]1	?	–	–	?	23.1µM	–
CC1(C(=O)Nc2ccc(Cl)c(C(F)(F)F)c2)Cc2c(-c3ccc4c(c3)OCO4)ccnc2O1 (stereo not drawn)	–	·	·	?	?	·
NC(=O)C1CCCN(CC(O)COCc2ccc(Cl)cc2)C1 (stereo not drawn)	–	·	–	–	–	–
C/C(=C\C(=O)c1c(O)cc(C)oc1=O)N(C)C	30µM	–	–	?	–	–
Oc1cccc(-c2nnc(-c3cccc(O)c3)nn2)c1	–	·	·	?	?	–
Cc1nc2ccccc2c(=O)n1NC(=O)c1cccc([N+](=O)[O-])c1	–	–	–	–	–	–
COc1ccc(CC(N)c2csc(Nc3cnccn3)n2)cc1 (stereo not drawn)	–	·	·	?	?	·
CC(NC(=O)CCc1nnc(-c2ccc(-c3ccccc3)cc2)o1)c1nc2ccccc2[nH]1 (stereo not drawn)	–	–	–	18µM	16µM	–
COc1ccc(C[C@H]2CN3C(=NC[C@@H]3Cc3ccccc3)N2C[C@H](C)NC(=O)CCC2CCCCC2)cc1	·	·	–	·	·	·
Cc1ccc(C)c(S(=O)(=O)N2CCN(C(=O)c3ccc(OCc4c(C)noc4C)cc3)CC2)c1	–	–	–	?	?	–
CN(CCOc1ccc(Cl)cc1)C(=O)c1cccc(S(=O)(=O)N2CCN(c3ccccc3)CC2)c1	–	·	·	15µM	6.5µM	–
Cc1cc(N/N=C/c2cccc(Cl)c2)nc(NCc2ccccc2)n1	–	–	–	8.2µM	7.3µM	–
CCCCOc1ccc(CSC(=N)N)cc1Cl	–	·	–	14.6µM	18.4µM	–
CC(OC(=O)COc1ccccc1[N+](=O)[O-])C(=O)Nc1ccc(N2CCOCC2)cc1 (stereo not drawn)	–	–	–	–	–	–
COc1cccc(CNC(=O)CN2C(=O)N(c3cc(C)ccc3C)S(=O)(=O)c3ccccc32)c1OC	·	–	–	13µM	23µM	–
CCCS(=O)(=O)c1c(S(=O)(=O)CCC)c2c(C)cccn2c1C(=O)N/N=C/c1cc(O)cc(O)c1	–	·	–	0.82µM	15µM	–
CCN(CCN(C)C)C(=O)c1ccc2c(c1NCCO)C(=O)c1ccccc1C2=O	–	–	–	?	23.1µM	–
C=CCn1c(SCC(=O)N(CC)c2c(N)n(Cc3ccccc3)c(=O)[nH]c2=O)nnc1-c1ccccc1OC	–	·	·	–	–	–
O=C(NC(=S)NNC(=O)c1ccccc1O)c1cccc([N+](=O)[O-])c1	–	·	–	23µM	23µM	–
O=C(Nc1ccccc1)Nc1cccc2ccccc12	–	–	–	16µM	?	–
C=CCc1cccc(/C=N/NC(=O)CNc2ccccc2OC)c1O	–	–	–	?	21µM	–

Assay outcomes from PubChem.
